# Assay outcomes (PubChem)
# Yeast superoxide: reduction of superoxide in aged yeast, primary screen, HTS. hit rate 0.18% among 330,000. superoxide response (% of plate mean), % at 10 µM. S. cerevisiae aged cells, superoxide DHE fluorescence; stronger effect = lower value. AID 2690, 2010;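 active means superoxide response under a set limit, about three screen SD below normal, cut at about 65% in these data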;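 further: yeast aged for seven days with compound at 30 °C before DHE staining; 100% = average MFI of all compound-treated wells on the plate with controls excluded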
# dFosB activator: activators of delta FosB homodimer, primary screen, biochemical, fluorescence polarization, TAMRA-CDK5 oligo, single point; Protein FosB (Mus musculus), P13346; purified delta FosB; percent of positive-control signal above neutral wells; activation, % at 25 µM; hit rate 0.99% among 340,000;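 active means mean activation above about 17%, with every replicate also reaching it, limit read from the data, passing the limit was not always enough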
# Target sequence (P13346 whole entry, looked up): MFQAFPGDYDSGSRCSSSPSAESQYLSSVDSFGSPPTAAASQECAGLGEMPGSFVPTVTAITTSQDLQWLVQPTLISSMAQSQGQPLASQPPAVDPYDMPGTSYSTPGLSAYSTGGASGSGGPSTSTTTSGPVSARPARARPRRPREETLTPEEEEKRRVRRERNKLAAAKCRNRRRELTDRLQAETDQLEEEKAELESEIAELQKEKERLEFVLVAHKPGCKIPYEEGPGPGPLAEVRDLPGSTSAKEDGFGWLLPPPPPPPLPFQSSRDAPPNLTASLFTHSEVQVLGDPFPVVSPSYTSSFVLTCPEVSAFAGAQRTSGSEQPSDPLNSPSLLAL
# NR3A LBD binder: binders of NR3A ligand-binding domain, primary screen, biophysical, differential scanning fluorimetry, uHTS. Glutamate receptor ionotropic, NMDA 3A (GRIN3A) ligand-binding domain. NR3A LBD differential scanning fluorimetry, Tm shift; 0% = protein alone, 100% = glycine-bound protein. Tm shift relative to glycine control, % at 25 µM. hit rate 2.5% among 340,000;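 active means melting temperature shift of at least 10% of the positive control shift, at one fixed dose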
# NALP1 inh: NALP1 inflammasome inhibitors in reconstituted yeast, colorimetric, S. cerevisiae, triplicate retest; S. cerevisiae NALP1/ASC/caspase-1 growth, X-gal OD620, 72 h; inhibition, % at 10 µM; hit rate 0.61% among 280,000; AID 2071, 2009; in the data active means inhibition mostly above about 24%, no sharp cut-off; inactive means mostly below about 32%
# UBC13 inh: UBC13 polyubiquitin chain formation inhibitors, primary screen, biochemical, TR-FRET, uHTS. Ubiquitin-conjugating enzyme E2 N (Homo sapiens), P61088. inhibition, % at 20 µM. hit rate 0.47% among 330,000. AID 485273, 2010; in the data active means inhibition above about 45%, passing the limit was not always enough
# Target sequence (P61088 whole entry, looked up): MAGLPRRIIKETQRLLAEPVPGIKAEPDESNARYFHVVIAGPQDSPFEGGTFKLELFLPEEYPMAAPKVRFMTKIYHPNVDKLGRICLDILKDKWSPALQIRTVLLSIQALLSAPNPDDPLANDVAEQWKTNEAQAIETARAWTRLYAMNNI
# Superoxide pick: superoxide lowering in aged yeast cells, confirmation, cherry picked compounds | S. cerevisiae aging, superoxide DHE fluorescence; stronger effect = lower value | shares compounds with Yeast superoxide | superoxide response (% of plate), % at 10 µM | hit rate 1% among 850;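 active means superoxide signal below 65% of the plate average of sample wells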;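 further: cells aged with compound for 7 days at 30 degrees C before staining; 100% equals mean DHE fluorescence of all compound wells on the plate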
# DHE counter: DHE quenching or ROS scavenging interference in aged yeast, artefact control for yeast caloric restriction mimetic project, S. cerevisiae BY4741, flow cytometry; DHE fluorescence; stronger effect = lower value; AID 435000, 2010; shares compounds with Yeast superoxide; fluorescence response, % at 10 µM; 850 tested, under 10 active;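 active means fluorescence response below 15%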;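 further: percent of the mean fluorescence averaged over all compound wells on the plate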
# An asterisk follows results filed as active; x = no result given. Rows were chosen to be rich in hits. Some 4.3% of all compounds tested hit in one or more screens of this group.
SMILES,Yeast superoxide,dFosB activator,NR3A LBD binder,NALP1 inh,UBC13 inh,Superoxide pick,DHE counter
CC(C)Cn1cnc2c1c(=O)n(CC(=O)NC(=O)NC(C)(C)C)c(=O)n2Cc1ccccc1,103,-12,-2,2,-5,x,x
NS(=O)(=O)c1ccc(NS(=O)(=O)c2ccc(Br)cc2)cc1,91,-1,3,7,-1,102,90
Cc1cc(N)n2nc(-c3ccccc3)c(-c3ccccc3)c2n1,106,-9,-3,-2,11,100,93
CCc1ccc2oc(C(=O)N3CCN(c4ccccc4OC)CC3)cc(=O)c2c1,62*,-1,-2,4,-7,106,95
COc1ccccc1NC(=O)CN1CCN(c2ccccn2)CC1,136,2,1,16,-3,99,117
O=C(O)CC12CC3CC(C1)CC(n1ncc(N4CCC5(CC4)OCCO5)c(Cl)c1=O)(C3)C2,98,-4,-1,11,-7,x,x
CN(C)c1ccc(NC(=O)c2cccc(C(=O)Nc3ccc(N(C)C)cc3)n2)cc1,65*,2,-1,26,-12,113,100
CN(C[C@@H](CC1CCCCC1)N(C[C@H](Cc1ccccc1)N(CCc1ccccc1)N=O)N=O)N=O,x,-5,-5,-2,-1,x,x
CCOc1ccc(C(=O)Nc2cccc(C(=O)O)c2)cc1Cl,105,-3,1,3,-1,x,x
Cc1ccc(NC(=O)c2sc3nc(C)cc(C)c3c2N)cc1,56*,-10,-1,25,3,104,100
Cc1ccc(S(=O)(=O)NNC(=O)NC23CC4CC(CC(C4)C2)C3)cc1,91,-2,1,31,3,x,x
COc1cccc(CN(C)CC(=O)NCc2ccc(F)cc2)c1OC,39*,2,1,24,2,106,88
O=C(NCc1ccco1)C(c1ccc(F)cc1)N(Cc1cccnc1)C(=O)Cn1nnc2ccccc21 (configuration not stated),108,-6,-7,9,-4,x,x
Cc1ccc(S(=O)(=O)N2CCC3(CC2)OCCN3S(=O)(=O)c2cccs2)cc1,92,-2,4,x,4,x,x
O=C(C1CCC(=O)N(C2CCCC2)C1)N1CCN(Cc2cccc(F)c2)CC1 (configuration not stated),83,-7,0,-4,1,x,x
CC1(c2ccccc2)NC(=O)N(N)C1=O (configuration not stated),89,4,-1,7,-2,x,x
CN1C(=O)C(CC(=O)O)S/C1=N\N=C\c1ccc(O)cc1O (configuration not stated),99,0,0,2,-12,x,x
N#CC(c1nc2ccccc2nc1N1CCCC1)S(=O)(=O)c1ccccc1 (configuration not stated),63*,-16,-4,42,-26,101,106
Cc1ccccc1CC(=O)Nc1ccon1,82,5,3,16,-5,x,x
COc1nc(N(C)C)nc(N(C#N)CCOC(C)=O)n1,64*,-4,2,-5,-7,113,104
CN(C)CCN(C(=O)c1cccs1)c1nc2cc3c(cc2s1)OCCO3,93,15,-4,26,7,x,x
OC(CN1CCOCC1)Cn1c2ccccc2c2ccccc21 (configuration not stated),44*,-3,-2,12,-2,97,105
CN1C(=O)S/C(=C\c2ccccc2OCc2ccc(C(=O)O)cc2)C1=O,113,-15,3,4,-3,x,x
CCOc1ccc(N/N=C(/C#N)C(N)=O)cc1,46*,2,-5,20,8,84,116
CC1CCCN(S(=O)(=O)c2ccc(C(=O)Nc3nnc(C4CC4)o3)cc2)C1 (configuration not stated),65*,-10,-1,2,-11,93,100
SMILES,Yeast superoxide,dFosB activator,NR3A LBD binder,NALP1 inh,UBC13 inh,Superoxide pick,DHE counter
COc1ccc(N/N=C(\C#N)C(N)=O)cc1,48*,-2,-3,17,8,99,103
O=C(CN1C(=O)c2cccnc2Oc2ccc(Cl)cc21)N1CCOCC1,110,4,-1,23,-4,x,x
O=C1N=c2ccc(Br)cc2=C1c1sc(=S)n(NS(=O)(=O)c2ccccc2)c1O,104,-5,-11,2,-40,x,x
CCC(CO)NCc1ccc2c(c1)n(C)c(=O)n2C (configuration not stated),61*,-1,1,9,-2,121,120
CCC(=O)Nc1nnc(SCc2ccc(F)cc2)s1,94,3,-7,2,1,x,x
CC(CCc1ccc(O)cc1)NCCC(c1ccccc1)c1ccccc1 (configuration not stated),98,0,-1,22,20,x,x
CCOC(=O)c1ccc2nc(NC(C)=O)sc2c1,103,1,-2,-4,x,x,x
COc1ccc(CN2CCCC(C(=O)c3ccc4c(c3)OCO4)C2)c(F)c1 (configuration not stated),114,-4,-3,0,6,x,x
OC(COCC(F)(F)C(F)(F)C(F)(F)C(F)F)Cn1c2ccccc2c2ccccc21 (configuration not stated),139,-10,29*,-2,22,99,105
O=C(Nc1ccc2ccccc2c1)c1ccc(Cl)cc1Cl,50*,-10,-13,12,-6,95,100
CC(=O)Nc1ccc(S(=O)(=O)Nc2nc3nc(-c4ccccc4)cc(-c4ccccc4)n3n2)cc1,60*,-2,-27,4,14,96,94
Cc1nnsc1-c1c(C(=O)N2CCOCC2)c(C)nn1-c1ccc(Cl)cc1,46*,4,3,-4,-4,98,87
O=C(COn1nnc2ccc(C(F)(F)F)cc21)Nc1nnc(-c2ccccc2)o1,60*,1,-8,24,-14,98,111
CC(=O)c1cnc2c(-c3ccccc3)c(-c3ccccc3)nn2c1C,109,1,1,15,17,116,122
CC(=O)Nc1cccc(NC(=O)C2CC(=O)N(C3CCCCC3)C2)c1 (configuration not stated),115,-1,-3,6,-14,x,x
OC(CN1CCCCC1)Cn1c2ccc(Cl)cc2c2cc(Cl)ccc21 (configuration not stated),45*,-14,-9,49*,38,96,93
Cc1cccc(C)c1OCC(=O)NCc1ccccc1,46*,-3,-2,22,5,110,111
COc1cc(C)c(S(=O)(=O)N2CCCC2)cc1C,59*,-4,0,24,-2,80,92
CN1CCN(c2nc3ccccc3nc2C(C#N)S(=O)(=O)c2ccccc2)CC1 (configuration not stated),115,x,-2,x,4,x,x
